# Source: PubChem BioAssay AID720504 (National Center for Advancing Translational Sciences (NCATS), 2013)
# In all, about 360,000 compounds went through this assay and about 10,000 (2.8%) were called active. About 4% were inconclusive and are not listed. This is one part of a sample in which actives are shown more often than they occur. Calls follow the shape of the dose curve; as a rule, active = well fitted inhibition curve with a large enough effect; inconclusive = small, poorly fitted or top-dose-only effect; inactive = flat fitted curve, though single readings scatter.
# Biological target: Serine/threonine-protein kinase PLK1 (Homo sapiens) (UniProt P53350)
# Assay: qHTS for Inhibitors of PLK1-PDB (polo-like kinase 1 - polo-box domain): Primary Screen; also: nearly all actives have a fitted effect of over 65% in size; as to max response, negative = inhibition: series mostly up to about 57 µM
# Settings: Plk1 PBD binding of FITC phosphopeptide, fluorescence polarization
# Description: The polo-like kinase 1 (Plk1) is a member of a conserved subfamily of serine / threonine protein kinases that plays a pivotal roles in cell proliferation. It has a C-terminal non-catalytic region called the polo-box domain (PBD) that plays a crucial role in the subcellular localization of the Plk1. […] Furthermore, depletion of the overexpressed Plk1 by RNAi efficiently induces apoptotic cell death in cancer and reduces tumor growth in mouse xenograft models. Thus, targeting Plk1 is an appealing strategy for anti-cancer therapy. Therefore, this project aimed to screen the Molecular Libraries Small Molecule Repository (MLSMR) using a novel approach to find inhibitors that target the Plk1 PBD instead of the conventional N-terminal catalytic domain. This project employed a fluorescence polarization (FP) assay using a FITC-conjugated phospho-9-mer (p-9-mer) peptide and purified human Plk1 PBD protein. The identified small molecule inhibitors of Plk1 PBD can then further be developed into useful tools for biomedical and clinical research that complements or replaces current relevant disease therapy. NIH Chemical Genomics Center [NCGC] NIH Molecular Libraries Probe Centers Network [MLPCN] MLPCN Grant: MH100728 Assay Submitter (PI): Kyung Lee, NCI
# Four microliter of 25 nM FITC-p-9-mer + 60 nM Plk1 PBD in buffer solution (final concentrations 25 nM and 60 nM respectively) or 4 uL of 25 nM FITC-p-9-mer (final concentration 25 nM) in buffer will be dispensed into a 1,536 Greiner medium-binding black solid plate. Small molecules at final concentrations of 18 nM to 57 uM and positive control phospho-9-mer (sequence: Ac-PPLHSpTAI-NH2) at final concentrations 26 nM to 57 uM and phospho-13-mer (sequence: Ac-[…]pTAI-NH2) at final concentrations of 1 nM to 2.3 uM will be pin-transferred (23 nL) to the plate via a Kalypsys pin-tool robotics equipped with a 1,536-pin array. The reaction plate will be centrifuged for 1 min at 1000 rpm and incubated at room temperature for 10 min. The FITC fluorescence signals will be read using the PerkinElmer ViewLux plate reader at 480 / 20 nm excitation and 540 / 20 nm S and P polarization emission wavelengths. Reagent bottles will be kept submerged into 4 °C recirculating chiller bath and all liquid lines will be covered with aluminum foil to minimize degradation. Library plates will be screened starting from the lowest to the highest concentrations to minimize compound carryover. Vehicle only plates, with DMSO being pin-transferred instead of compound solutions, will be included regularly throughout the screen to record any systematic shifts in assay signal.
# % is scaled to controls: 0 for no effect and ±100 for the full control effect; potency is read from the fitted curve at half-maximal effect.
# Serine/threonine-protein kinase PLK1 (Homo sapiens), sequence (P53350 whole entry, looked up, the tested form may be a part): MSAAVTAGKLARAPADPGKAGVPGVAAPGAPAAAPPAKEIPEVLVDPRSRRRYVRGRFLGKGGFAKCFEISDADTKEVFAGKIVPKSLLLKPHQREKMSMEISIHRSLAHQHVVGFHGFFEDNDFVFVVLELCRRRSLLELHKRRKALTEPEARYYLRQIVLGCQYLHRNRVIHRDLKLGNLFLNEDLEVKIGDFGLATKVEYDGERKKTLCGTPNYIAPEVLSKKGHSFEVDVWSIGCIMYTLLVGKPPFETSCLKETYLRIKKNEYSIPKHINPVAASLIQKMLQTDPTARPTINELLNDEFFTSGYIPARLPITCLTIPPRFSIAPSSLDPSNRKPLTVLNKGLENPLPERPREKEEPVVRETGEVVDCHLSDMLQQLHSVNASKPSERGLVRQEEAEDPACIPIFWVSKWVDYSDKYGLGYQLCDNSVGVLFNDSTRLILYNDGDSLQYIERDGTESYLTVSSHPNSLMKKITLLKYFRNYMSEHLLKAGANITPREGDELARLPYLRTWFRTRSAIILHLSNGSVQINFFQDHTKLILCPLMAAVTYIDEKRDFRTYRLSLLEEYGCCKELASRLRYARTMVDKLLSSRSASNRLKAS
Compound,"max response, negative = inhibition",Potency
CCCCC(=O)N/N=C/c1c(O)n(CCC2=CCCCC2)c(=O)[nH]c1=O,-3.58% (inactive),
c1cc2c(c(NC3=NCCCS3)c1)CCCC2,-11.8% (inactive),
CC[N+](CC)(CC)CCCCCCCCCC[N+](CC)(CC)CC,3.96% (inactive),
C=CCN(CC=C)C(=O)Nc1ccc(OCC)cc1,-8.48% (inactive),
O=c1[nH]c2ccccc2n1C1CCN(C(c2ccnc3ccccc23)c2nnnn2Cc2ccccc2)CC1 (configuration not stated),3% (inactive),
CN(C)CC1Oc2ccccc2OC1(O)c1ccccc1 (configuration not stated),,5.32 µM (active)
ClC(Cl)(Cl)c1ccccc1,-9.92% (inactive),
O=C(CCCn1c(=O)[nH]c2cc(Cl)ccc2c1=O)N1CCC2(CC1)OCCO2,-6.33% (inactive),
O=C1NC(=O)N(c2ccccc2)C(=O)/C1=C/c1ccc([N+](=O)[O-])s1,,2.67 µM (active)
CN(C)C(=O)Oc1cc(=O)n2c3c(cccc13)CCC2,-13.7% (inactive),
COc1cccc(C(c2nnnn2-c2ccc3c(c2)OCCO3)N2CCC3(CC2)C(=O)NCN3c2ccccc2)c1OC (configuration not stated),-7.89% (inactive),
C=C(C)C1(CCCC)C(=O)NC(=S)NC1=O,0.58% (inactive),
CN(C)C(=O)Oc1ccc(OCc2cccc[n+]2C)cc1,-4.14% (inactive),
COc1ccc(CCn2c(O)c(C=NCCCn3ccnc3)c(=O)[nH]c2=O)cc1OC,-4.17% (inactive),
CC/C(=N\NC(=O)c1ccccc1O)c1c(O)n(Cc2ccccc2)c(=O)[nH]c1=O,,16.8 µM (active)
CCOC(=O)C(O)(c1ccc(N)c(OC)c1)C(F)(F)F (configuration not stated),-1.46% (inactive),
O=C(c1cc(S(=O)(=O)N2CCOCC2)ccc1F)N1CCC2(CC1)OCCO2,-4.68% (inactive),
CC(=O)c1ccc(OC(NC(=O)Cc2ccccc2)C(Cl)(Cl)Cl)cc1 (configuration not stated),,13.4 µM (active)
Cc1ccc(N(C)C(=O)Oc2cccc3ccc(C)nc23)cc1,0.137% (inactive),
CCC(C)(O)C(=O)OC1C(=O)OC2CC3C(C)=CC(=O)C(O)C3(C)C3C4(O)OCC23C1C(C)C4O (configuration not stated),-4.99% (inactive),
O=C(NC(c1ccc(Cl)cc1)P(=O)(Oc1ccccc1)Oc1ccccc1)OCc1ccccc1 (configuration not stated),0.141% (inactive),
CC(C)N(CC#CCC1(O)c2ccccc2-c2ccccc21)C(C)C,4.02% (inactive),
O=C(O)COc1ccccc1/C=C1\C(=O)NC(=O)N(CCC2=CCCCC2)C1=O,,11.9 µM (active)

Compound,"max response, negative = inhibition",Potency
CCC(=O)OC(Cc1ccccc1)(c1ccccc1)C(C)CN(C)C (configuration not stated),-11.9% (inactive),
CC(=NCc1ccc2c(c1)OCO2)c1c(O)[nH]c(=O)[nH]c1=O,-14.7% (inactive),
Cc1ccc(-n2c(C)cc(/C=C3\C(=O)NC(=O)N(C)C3=O)c2C)cc1C,-15.6% (inactive),
CCOc1ccc(CN(CCCl)CCCl)cc1C(=O)OC,,26.7 µM (active)
C[N+]1(C)CCOC(O)(c2ccc(-c3ccc(C4(O)C[N+](C)(C)CCO4)cc3)cc2)C1 (configuration not stated),-17.9% (inactive),
Nc1ccc([N+](=O)[O-])cc1,-16% (inactive),
CN(C)CC1CCCCC1=O (configuration not stated),-3.76% (inactive),
COc1ccc(C(=O)C2CCCN(Cc3ccc(C)s3)C2)cc1OC (configuration not stated),-12.4% (inactive),
CC(C)c1ccc(O)c(CN2CCN(c3ccccc3)CC2)c1,6.47% (inactive),
S=C(NCCc1ccccc1)N1Cc2cc(N3CCOCC3)ccc2-n2nncc2C1,-7.87% (inactive),
COc1cccc(N2C(=O)NC(=O)/C(=C\c3ccc([N+](=O)[O-])s3)C2=O)c1,,5.32 µM (active)
CC1=C(C(=O)Nc2ccccc2)SCCO1,-5.57% (inactive),
COc1cc(C(=S)N2CCOCC2)ccc1O,,11.9 µM (active)
CN1CCC(N(C)Cc2cccnc2)CC1,-7.61% (inactive),
N#CC1=C(N)Oc2c(c(=O)oc3ccccc23)C1c1ccccc1OC(=O)c1cccs1 (configuration not stated),-2.78% (inactive),
COc1ccccc1NC(=O)N1C[C@@H]2C[C@@H](C1)c1cccc(=O)n1C2,-7.73% (inactive),
C/C=C/CC1(CC)C(=O)NC(=S)NC1=O,-7.94% (inactive),
Cc1cccc(NC(=O)OC2CN3CCC2CC3)c1 (configuration not stated),3.5% (inactive),
CCC1(C)CC(CCNCc2ccc(N(C)C)cc2)(c2ccc(F)cc2)CCO1 (configuration not stated),-1.51% (inactive),
O=c1c2ccccc2nc(CBr)n1-c1ccc(Cl)cc1,-5.73% (inactive),
C[C@]12CCCCC1=CC(=O)C1C2CC[C@@]2(C)C1C[C@@H](F)[C@@H]2O (some centres not stated),2.07% (inactive),
CN1CCN(C(=O)COc2ccc(C(C)(C)C)cc2Br)CC1,-4.1% (inactive),
O=C1NC(=O)N(CCc2ccc(F)cc2)C(=O)/C1=C/C=C/c1ccccc1,,0.532 µM (active)

Compound,"max response, negative = inhibition",Potency
CCOC(=O)C1CN(C)CCC1=O (configuration not stated),-5.51% (inactive),
COC(=O)C[C@H]1CC[C@H]2NC[C@@H](O)COC[C@@H]2O1,-11.8% (inactive),
CC(=O)Nc1ccccc1C(=O)OCC(=O)c1cccc2ccccc12,-5.92% (inactive),
COc1ccc(-n2c(O)c(C(C)=Nc3ccc4c(c3)CCC4)c(=O)[nH]c2=O)cc1,2.28% (inactive),
Cc1ccc2c(c1)=C/C(=C\c1c(O)[nH]c(=O)[nH]c1=O)C(=O)N=2,,11.9 µM (active)
CCOC(=O)C1(Cc2ccc(Cl)cc2)CCN(C(C)CCn2cccn2)CC1 (configuration not stated),-2.75% (inactive),
CC(c1ccccc1)(c1ccccc1)c1ccncc1,-1.65% (inactive),
N=c1ccccn1Cc1ccccc1,-5.72% (inactive),
COCc1cc(OC(=O)N(C)C)nc(-c2ccc(C)c(Cl)c2)n1,-4.36% (inactive),
COC(=O)C1=C(c2ccc(OCc3ccccc3)cc2)C[C@@H]2CC[C@H]1N2C(=O)NCc1cccc(F)c1,-7.41% (inactive),
Cn1c(C(=O)N2CCC(C(=O)N3CCC4(CC3)OCCO4)CC2)cc2sccc21,-6.93% (inactive),
O=C(NCC1=C(c2ccc3ccccc3c2)C[C@@H]2CC[C@H]1N2Cc1ccco1)c1cccs1,-9.52% (inactive),
COP(=O)(NS(=O)(=O)c1ccccc1)OC,-7.79% (inactive),
CCC(C)n1c(O)c(/C=N/Nc2nc3c(c(=O)n(C)c(=O)n3C)n2C)c(=O)[nH]c1=S (configuration not stated),-11.1% (inactive),
CCOP(=O)(OCC)C(NC(=O)NC)C(N)=O (configuration not stated),0.136% (inactive),
COc1ccc(NC(=O)N2Cc3ccccc3-n3nncc3C2)cc1,-7.51% (inactive),
O=C1NC(=O)C(C/C=C/c2ccccc2)C(=O)N1,-29.7% (inactive),
c1ccc(Cc2nn3c(Cn4cnc5ccccc54)nnc3s2)cc1,,11.9 µM (active)
O=c1[nH]c(=S)[nH]c(O)c1/C=C1\C=Nc2ccccc21,,1.19 µM (active)
COc1ccccc1OC(=O)c1ccc(C)c(S(=O)(=O)N2CCOCC2)c1,-17.4% (inactive),
CCN1C(=O)C(=Cc2c(C)n(CC(=O)NCC3CCCO3)c3ccccc23)C(=O)N(CC)C1=S (configuration not stated),,1.06 µM (active)
O=C(COc1ccc2ccccc2c1)N1CCN(Cc2ccncc2)CC1,-21.6% (inactive),
CC(=NCC1CCCO1)c1c(O)n(-c2ccccc2)c(=O)[nH]c1=O (configuration not stated),-9.8% (inactive),

Compound,"max response, negative = inhibition",Potency
COc1cc(C(=O)N2Cc3ccc(Br)cc3-n3nncc3C2)cc(OC)c1OC,-10% (inactive),
CC(=CCOc1ccc2ccc(=O)oc2c1)C1=CC(=O)C(C)(C)O1,-1.51% (inactive),
OC(CNC1CCCCC1)c1ccccc1 (configuration not stated),-2.72% (inactive),
C=CC12CN(C)[C@@H]3C4CO[C@H](C[C@H]41)[C@]1(C(=O)Nc4ccccc41)[C@@H]32 (some centres not stated),-7.71% (inactive),
O=C1NCN(c2ccccc2)C12CCN(C(c1cccs1)c1nnnn1C1CCCCC1)CC2 (configuration not stated),-2.86% (inactive),
COc1cccc(N2C(=O)NC(=O)/C(=C\c3cn(C)c4ccccc34)C2=O)c1,,9.47 µM (active)
CN1CCC(OC(=O)c2cccc(F)c2)CC1,-15.3% (inactive),
CC(C)c1ccc(OCC(=O)N2CCN(C)CC2)c(Br)c1,-13.2% (inactive),
CC(=O)Cc1ccc(OC(C)C)cc1,1.86% (inactive),
CCc1cccc2c(C#N)cn(CC(=O)N3CCOCC3)c12,-5.32% (inactive),
CC(C)(C)c1ccc(OC(=O)N2CCCCC2)cc1,,23.8 µM (active)
CN(C)C(=O)Oc1ccc(NC(=O)N2CCOCC2)cc1,-3.11% (inactive),
CC1CCCN1CCC(C(N)=O)(c1ccccc1)c1ccccc1 (configuration not stated),-4.65% (inactive),
NCCc1c[nH]c2ccc(O)cc12,-10.9% (inactive),
CCN(CC)C(=O)c1ccc(NC(=O)c2cc(-n3cnnc3)ccc2Cl)cc1,-5.96% (inactive),
Cc1ccnc(-n2c(C)cc(/C=C3\C(=O)NC(=S)N(C)C3=O)c2C)c1,,2.38 µM (active)
CC(CC(C#N)(c1ccccc1)c1ccccc1)N1CCCCC1 (configuration not stated),-6.42% (inactive),
O=c1[nH]c2ccccc2n1C1CCN(C(c2ccccc2)c2nnnn2Cc2ccccc2)CC1 (configuration not stated),3.89% (inactive),
O=C(N/N=C/c1c(O)n(Cc2ccccc2)c(=O)[nH]c1=O)c1ccccc1,-9.07% (inactive),
CCOP(=O)(OCC)C(NC(=O)c1ccc(OC)cc1)C(Cl)(Cl)Cl (configuration not stated),1.87% (inactive),
CC=C(C)C(=O)OC1CCN2CC=C(COC(=O)C(O)(C(C)OC)C(C)(C)O)C12 (configuration not stated),-10.3% (inactive),
CCOC(=O)c1cccc(C2=C(CNC(=O)c3ccncc3)[C@H]3CC[C@@H](C2)N3Cc2ccccc2)c1,-3.52% (inactive),
CCC(=NCc1ccco1)c1c(O)n(Cc2ccccc2)c(=O)[nH]c1=O,-18.9% (inactive),
